Assay [1] is described as follows: ATG_E_Box_CIS: Attagene CIS-FACTORIAL HepG2 Assay for human Enhancer Box (E-box) (AID 2282936). Particulars: HepG2 E-box cis-reporter transcription, actives raise or lower the signal. Summed up:
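Transiently transfected HepG2, endogenous TF-driven reporters, 24 h dosing. Readout: RT-PCR plus capillary electrophoresis of fluorescent reporter fragments. Gain or loss of signal fitted bidirectionally against DMSO baseline.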

Assay [2] can be described thus: ATG_M_61_CIS: Attagene CIS-FACTORIAL HepG2 Assay for M61 Transcription Factor (Internal Marker) (AID 2282937). The note with it: HepG2 Attagene CIS-FACTORIAL M61 internal marker reporter; actives raise or lower the signal. In outline: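 Endogenous transcription factor activity in HepG2 is read through transiently transfected cis-element reporter units. After 24 h dosing, RNA undergoes reverse transcription, PCR and primer extension with 6-FAM before capillary electrophoresis; DMSO-referenced bidirectional fit.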

Assay [3] can be described thus: ATG_M_19_CIS: Attagene CIS-FACTORIAL HepG2 Assay for M19 Transcription Factor (Internal Marker) (AID 2282939). Particulars: HepG2 Attagene CIS-FACTORIAL M19 internal marker reporter; actives raise or lower the signal. Summed up: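 Internal marker readout, fitted in both directions against DMSO, from HepG2 cells carrying transfected cis-element reporter constructs; RT-PCR and capillary electrophoresis of reporter mRNA after 24 h exposure.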

Assay [4] is described as follows: ATG_ERE_CIS: Attagene CIS-FACTORIAL HepG2 Assay for Estrogen Response Element (ERE) (AID 2282940). The note with it: HepG2 ERE cis-reporter, Attagene RNA transcript; actives raise or lower the signal. In outline:
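After 24 h compound treatment, RNA from transfected HepG2 cells was reverse-transcribed, reporter cDNA PCR-amplified, FAM-labelled, HpaI-cut and resolved by capillary electrophoresis. ERE-driven cis reporter transcripts reflect endogenous factors; gain or loss scored against DMSO.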

Assay [5] is described as follows: ATG_Ets_CIS: Attagene CIS-FACTORIAL HepG2 Assay for human Erythroblast Transformation Specific (ETS) (AID 2282941). The note with it: HepG2 ETS cis-reporter transcription, actives raise or lower the signal. In outline:
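Multiplexed reporter transcript profiling: HepG2, 24 h treatment, total RNA to cDNA, PCR, 6-FAM labelling, HpaI cut, capillary electrophoresis. Gain- or loss-of-signal fitted against DMSO.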

Assay [6] deals with Hepatocyte nuclear factor 3-beta (Homo sapiens) (UniProt Q9Y261). Description: ATG_FoxA2_CIS: Attagene CIS-FACTORIAL HepG2 Assay for human Forkhead box A2 (FOXA2) (AID 2282942). The note with it: HepG2 cis-reporter transcription factor activity, 24 h; actives raise or lower the signal. In outline:
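Reporter transcript induction is measured by fluorescence after capillary electrophoresis of RT-PCR products from HepG2 cells exposed 24 h. Cis-regulated reporter units report endogenous factor activity; curves fitted both directions against DMSO.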

Assay [7] in a line: ATG_GATA_CIS: Attagene CIS-FACTORIAL HepG2 Assay for human GATA Binding Protein (AID 2282944). Particulars: HepG2 GATA cis-element reporter, Attagene multiplex mRNA; actives raise or lower the signal. Summed up: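 Reporter transcripts from a GATA cis-regulated unit, among multiplexed reporters in transfected HepG2 cells, were measured by RT-PCR with capillary electrophoresis after 24 h dosing. Induction or loss scored relative to DMSO.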

A short description of assay [8]: ATG_GLI_CIS: Attagene CIS-FACTORIAL HepG2 Assay for human Zinc Finger Protein GLI1 (AID 2282945). Particulars: HepG2, Attagene cis-factorial reporter mRNA, GLI element; actives raise or lower the signal. In outline: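 Transiently transfected HepG2 cells report endogenous transcription factor activity via cis-element-driven reporter units. After 24 h compound exposure, reporter mRNA was measured by RT-PCR with capillary electrophoresis; bidirectional fitting against DMSO baseline.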

Assay [9] deals with Bile acid receptor (Homo sapiens) (UniProt Q96RI1). Description: ATG_IR1_CIS: Attagene CIS-FACTORIAL HepG2 Assay for human Nuclear Receptor Subfamily 1 Group H Member 4 (NR1H4), IR1 submotif (AID 2282946). Particulars: IR1 reporter transcription, actives raise or lower the signal. Summed up:
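Fluorescence of capillary-separated, HpaI-digested RT-PCR reporter products gave IR1-element mRNA induction in HepG2 cells 24 h after dosing. Endogenous transcription factors drove the cis-regulated reporters; activity was fitted bidirectionally against DMSO.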

Assay [10] is described as follows: ATG_GRE_CIS: Attagene CIS-FACTORIAL HepG2 Assay for human Glucocorticoid Response Elements (GRE) (AID 2282947). The note with it: HepG2 GRE cis-reporter, Attagene multiplex mRNA; actives raise or lower the signal. In outline: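 Read-out: fluorescent reporter-transcript fragments separated by capillary electrophoresis after RT-PCR. Transiently transfected HepG2 cells carrying cis-element-driven reporter units were dosed for 24 h; gain or loss of signal fitted against DMSO control.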

Assay [11] can be described thus: ATG_ISRE_CIS: Attagene CIS-FACTORIAL HepG2 Assay for human Interferon Regulatory Factor 1 (IRF1) binding to an Interferon-Stimulated Response Element (ISRE) (AID 2282948). Particulars: HepG2 ISRE cis-reporter (Attagene), mRNA transcription readout; actives raise or lower the signal. In outline:
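Signal reflects induction or loss of ISRE-linked reporter mRNA in transiently transfected HepG2 cells after a 24 h treatment, detected by fluorescent RT-PCR fragments on capillary electrophoresis and normalised to DMSO.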

Assay [12] can be described thus: ATG_M_06_CIS: Attagene CIS-FACTORIAL HepG2 Assay for M06 Transcription Factor (Internal Marker) (AID 2282950). Particulars: HepG2 Attagene CIS-FACTORIAL M06 internal marker reporter; actives raise or lower the signal. Summed up:
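Serves as a background control readout. Transfected HepG2 exposed to compounds for 24 h, then reporter transcripts quantified by fluorescent RT-PCR and capillary electrophoresis. Both directions fitted against DMSO baseline.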

The target in assay [13] is Hypoxia-inducible factor 1-alpha (Homo sapiens) (UniProt Q16665). Description: ATG_HIF1a_CIS: Attagene CIS-FACTORIAL HepG2 Assay for human Hypoxia Inducible Factor 1 (HIF1A) (AID 2282951). Particulars: HepG2 Attagene cis-factorial HIF1a reporter transcription; actives raise or lower the signal. In outline:
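Fluorescence intensity of capillary-separated, 6-FAM-labelled reporter amplicons gives mRNA induction in HepG2 cells carrying transfected cis-promoter reporter units; cells exposed 24 h, responses fitted up or down from DMSO.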

For assay [14], the target named is Hepatocyte nuclear factor 6 (Homo sapiens) (UniProt Q9UBC0). The experiment in a line: ATG_HNF6_CIS: Attagene CIS-FACTORIAL HepG2 Assay for human Hepatocyte Nuclear Factor 6 (HNF6) (AID 2282952). Particulars: HepG2 Attagene cis-factorial HNF6 reporter transcription; actives raise or lower the signal. In outline:
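Activity values derive from bidirectional fitting against DMSO of reporter mRNA levels, measured by capillary electrophoresis of labelled RT-PCR products from HepG2 cells exposed 24 h.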

For assay [15], the target named is Heat shock factor protein 1 (Homo sapiens) (UniProt Q00613). The experiment in a line: ATG_HSE_CIS: Attagene CIS-FACTORIAL HepG2 Assay for human Heat Shock Transcription Factor 1 (HSE) (AID 2282953). Particulars: HepG2 HSE cis-reporter, Attagene RNA transcription; actives raise or lower the signal. In outline: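 Endogenous transcription factor activity in transiently transfected HepG2, read as reporter mRNA by RT-PCR with fluorescent capillary electrophoresis after 24 h. Gain or loss of signal fitted versus DMSO baseline.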
Chain of Heat shock factor protein 1 (Homo sapiens) (Q00613 whole entry, looked up): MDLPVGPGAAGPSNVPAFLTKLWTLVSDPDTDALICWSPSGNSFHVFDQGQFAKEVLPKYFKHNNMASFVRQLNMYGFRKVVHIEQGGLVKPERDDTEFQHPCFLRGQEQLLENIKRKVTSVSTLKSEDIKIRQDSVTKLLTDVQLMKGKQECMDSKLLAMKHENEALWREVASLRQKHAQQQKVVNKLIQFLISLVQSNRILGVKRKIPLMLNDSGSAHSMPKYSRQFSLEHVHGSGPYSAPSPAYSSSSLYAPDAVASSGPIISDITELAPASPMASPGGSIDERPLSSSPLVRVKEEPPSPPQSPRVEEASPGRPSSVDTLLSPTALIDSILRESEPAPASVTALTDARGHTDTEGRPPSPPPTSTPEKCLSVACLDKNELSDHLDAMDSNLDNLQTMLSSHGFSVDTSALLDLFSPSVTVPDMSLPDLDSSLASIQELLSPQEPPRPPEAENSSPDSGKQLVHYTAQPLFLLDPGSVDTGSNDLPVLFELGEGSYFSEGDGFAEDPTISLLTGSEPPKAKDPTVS

Assay [16] is described as follows: ATG_MRE_CIS: Attagene CIS-FACTORIAL HepG2 Assay for human Metal Responsive Element (MRE) (AID 2282954). Particulars: HepG2 MRE cis-reporter transcription, Attagene multiplex; actives raise or lower the signal. Summed up:
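RT-PCR/capillary electrophoresis readout of reporter mRNA, 24 h post-dosing, in HepG2 cells transfected with multiplexed cis-regulated reporter constructs. Gain or loss of signal fitted bidirectionally against DMSO baseline.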

The nature of assay [17]: ATG_EGR_CIS: Attagene CIS-FACTORIAL HepG2 Assay for human Early Growth Response 1 (EGR1) (AID 2282938). Particulars: HepG2 Attagene CIS-FACTORIAL EGR reporter mRNA; actives raise or lower the signal. Summed up: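 Activity is taken as induction or loss of reporter mRNA versus DMSO, fitted bidirectionally. Transcripts from cis-regulated reporter units in transiently transfected HepG2 were measured after 24 h by RT-PCR with capillary electrophoresis.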

The nature of assay [18]: ATG_FoxO_CIS: Attagene CIS-FACTORIAL HepG2 Assay for human Forkhead box O (FoxO) (AID 2282943). The note with it: HepG2 Attagene cis-reporter, FoxO element, mRNA; actives raise or lower the signal. In outline:
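HepG2 cells transiently transfected with cis-element-driven reporter units report endogenous FoxO activity. After 24 h chemical exposure, reporter mRNA quantified by RT-PCR, fluorescent labeling, HpaI digestion and capillary electrophoresis; bidirectional fit versus DMSO.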

Assay [19] can be described thus: ATG_M_32_CIS: Attagene CIS-FACTORIAL HepG2 Assay for M32 Transcription Factor (Internal Marker) (AID 2282949).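 Note: background control marker of the multiplexed CIS panel rather than a real target.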 The note with it: HepG2 Attagene cis-factorial M32 reporter, mRNA; actives raise or lower the signal. Summed up:
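Transient MRTU transfection of HepG2; 24 h compound treatment; TriZol RNA, oligo(dT) RT, reporter PCR, 6-FAM primer extension, HpaI cut, CE. Gain/loss of signal vs DMSO.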

Activity calls are given as the source filed them. Rule for the calls: active = hit-call score of the fitted dose curve at least 0.9, where 1 is the maximum; inactive = score below 0.9.

Chain of Bile acid receptor (Homo sapiens) (Q96RI1 whole entry, looked up): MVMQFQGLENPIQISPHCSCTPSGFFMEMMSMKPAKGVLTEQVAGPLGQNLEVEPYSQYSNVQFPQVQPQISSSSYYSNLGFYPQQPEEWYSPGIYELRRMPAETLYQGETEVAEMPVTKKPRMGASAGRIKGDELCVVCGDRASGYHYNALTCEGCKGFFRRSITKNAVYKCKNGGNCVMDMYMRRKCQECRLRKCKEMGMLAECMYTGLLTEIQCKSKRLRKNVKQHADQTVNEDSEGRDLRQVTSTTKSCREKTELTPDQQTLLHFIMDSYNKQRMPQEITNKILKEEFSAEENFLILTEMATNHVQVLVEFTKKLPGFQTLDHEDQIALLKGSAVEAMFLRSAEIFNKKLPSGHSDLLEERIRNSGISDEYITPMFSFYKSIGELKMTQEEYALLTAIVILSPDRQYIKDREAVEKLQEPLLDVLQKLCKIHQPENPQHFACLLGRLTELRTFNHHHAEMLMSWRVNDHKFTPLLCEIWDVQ
Chain of Hepatocyte nuclear factor 6 (Homo sapiens) (Q9UBC0 whole entry, looked up): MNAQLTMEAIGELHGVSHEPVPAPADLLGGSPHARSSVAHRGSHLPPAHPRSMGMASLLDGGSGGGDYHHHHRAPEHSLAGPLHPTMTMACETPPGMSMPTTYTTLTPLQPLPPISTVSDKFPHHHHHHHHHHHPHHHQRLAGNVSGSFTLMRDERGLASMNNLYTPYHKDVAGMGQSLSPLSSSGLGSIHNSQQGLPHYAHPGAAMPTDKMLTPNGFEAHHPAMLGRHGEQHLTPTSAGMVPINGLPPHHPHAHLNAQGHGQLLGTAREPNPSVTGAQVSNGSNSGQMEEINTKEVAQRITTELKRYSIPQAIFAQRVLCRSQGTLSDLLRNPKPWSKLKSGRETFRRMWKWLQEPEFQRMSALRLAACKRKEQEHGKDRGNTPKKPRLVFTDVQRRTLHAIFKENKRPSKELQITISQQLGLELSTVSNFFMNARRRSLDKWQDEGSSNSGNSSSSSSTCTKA
Chain of Hepatocyte nuclear factor 3-beta (Homo sapiens) (Q9Y261 whole entry, looked up): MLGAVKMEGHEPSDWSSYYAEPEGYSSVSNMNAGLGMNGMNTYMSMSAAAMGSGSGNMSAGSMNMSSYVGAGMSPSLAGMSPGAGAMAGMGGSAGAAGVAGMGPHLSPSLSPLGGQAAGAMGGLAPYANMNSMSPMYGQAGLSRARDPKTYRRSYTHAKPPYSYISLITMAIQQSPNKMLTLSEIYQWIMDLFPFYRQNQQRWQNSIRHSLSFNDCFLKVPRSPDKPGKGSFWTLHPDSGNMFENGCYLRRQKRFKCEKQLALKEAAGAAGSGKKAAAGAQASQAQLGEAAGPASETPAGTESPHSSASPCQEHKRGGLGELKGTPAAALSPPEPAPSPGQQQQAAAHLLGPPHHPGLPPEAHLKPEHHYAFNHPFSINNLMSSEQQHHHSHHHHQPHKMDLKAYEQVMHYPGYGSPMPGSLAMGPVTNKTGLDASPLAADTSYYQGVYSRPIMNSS
Chain of Hypoxia-inducible factor 1-alpha (Homo sapiens) (Q16665 whole entry, looked up): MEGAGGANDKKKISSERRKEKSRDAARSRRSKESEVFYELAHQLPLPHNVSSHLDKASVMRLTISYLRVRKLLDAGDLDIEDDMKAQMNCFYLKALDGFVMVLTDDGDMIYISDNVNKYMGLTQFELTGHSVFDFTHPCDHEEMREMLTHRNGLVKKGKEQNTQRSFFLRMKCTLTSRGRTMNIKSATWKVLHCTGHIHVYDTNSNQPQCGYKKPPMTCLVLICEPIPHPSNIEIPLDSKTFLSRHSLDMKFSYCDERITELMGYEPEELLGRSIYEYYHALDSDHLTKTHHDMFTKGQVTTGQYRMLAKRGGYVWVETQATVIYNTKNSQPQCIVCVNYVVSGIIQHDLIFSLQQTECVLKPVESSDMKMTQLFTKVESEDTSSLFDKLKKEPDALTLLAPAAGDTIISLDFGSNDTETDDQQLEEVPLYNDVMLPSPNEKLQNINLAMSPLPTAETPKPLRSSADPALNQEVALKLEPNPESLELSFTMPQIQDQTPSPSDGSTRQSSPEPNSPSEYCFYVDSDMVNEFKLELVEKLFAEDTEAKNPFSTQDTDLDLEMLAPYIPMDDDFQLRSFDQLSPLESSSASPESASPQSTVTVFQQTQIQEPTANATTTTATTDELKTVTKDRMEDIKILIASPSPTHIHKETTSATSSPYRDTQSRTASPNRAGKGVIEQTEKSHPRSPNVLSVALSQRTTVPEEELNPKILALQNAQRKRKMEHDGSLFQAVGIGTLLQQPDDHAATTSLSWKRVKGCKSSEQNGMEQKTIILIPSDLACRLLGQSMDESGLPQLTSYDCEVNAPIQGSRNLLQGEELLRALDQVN

As to `CCOc1ccc(NC(N)=O)cc1`, the result in assay [1], in assay [2], in assay [3], in [4], in assay [5] and in [6] was inactive. In addition, the molecule was called inactive in [7], in [8], in assay [9], in [10], in [11] and in assay [12]. Moreover, the call in assay [13], in assay [14], in [15] and in assay [16] was inactive.
For orientation: AC50 means the concentration at which the activity in the assay is half-maximal. In the case of `CC1(C)CC(O)CC(C)(C)N1[O]`, the outcome in [2], in [17], in [4], in [5], in assay [6] and in [18] was inactive. The molecule was called inactive in [7], in [8], in [11], in assay [19], in assay [12] and in assay [13]. The call in [14], in [15] and in assay [16] was inactive. Further, in assay [9], the AC50 was 27.7 µM (active).
With `CO[Si](CCCS)(OC)OC`, the result in [2], in [17], in assay [3], in assay [5], in assay [6] and in [18] was inactive. Also, the molecule was classed as inactive in assay [7], in assay [8], in assay [9], in assay [10], in assay [11] and in [19]. For the same molecule, the molecule was called inactive in assay [12], in [14] and in assay [16]. The AC50 in assay [4] was 68.7 µM (active).
For `C[N+](C)(C)CCCNS(=O)(=O)C(F)(F)C(F)(F)C(F)(F)C(F)(F)C(F)(F)C(F)(F)C(F)(F)C(F)(F)F`, the outcome in [1], in [2], in assay [17], in assay [3], in assay [4] and in assay [5] was inactive. Also, the molecule was called inactive in assay [6], in [18], in [7], in assay [8], in assay [9] and in assay [11]. Also, the call in assay [19], in [12], in assay [13], in [14], in assay [15] and in assay [16] was inactive.
In the case of `Clc1cccnc1`, the outcome in assay [1], in assay [2], in [4], in [5], in assay [6] and in assay [18] was inactive. Moreover, the molecule was called inactive in assay [7], in [8], in assay [9], in [10], in assay [11] and in [19]. Moreover, the molecule was called inactive in assay [12], in assay [13], in assay [14], in assay [15] and in [16].

The values above are taken from PubChem BioAssay (EPA / NIEHS).
